PubChem BioAssay (NCI)
Compounds without any hit were thinned out: in the full panel of roughly 83,000, 20% have a hit.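 Compound tested at a single concentration for 48 hours in 96-well plates; a percent growth value below 10 was scored as active.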 Unmarked numbers belong to inactive results. Calls of active or inactive are those of the source.

Experiments:
Assay in all cases: NCI-60 one-dose screen, 48 h (100 = growth as untreated, 0 = no growth, -100 = all killed)
Details in all cases: 10 µM unless noted
NCI-H23 lung = test system: NCI-H23 lung
NCI-H226 lung = test system: NCI-H226 lung
NCI-H322M lung = test system: NCI-H322M lung
HOP-62 NSCLC = test system: HOP-62 NSCLC
NCI-H460 lung = test system: NCI-H460 lung
HOP-92 NSCLC = test system: HOP-92 NSCLC
NCI-H522 lung = test system: NCI-H522 lung
A549/ATCC NSCLC = test system: A549/ATCC NSCLC
786-0 renal = test system: 786-0 renal
COLO 205 colon = test system: COLO 205 colon

Structure (SMILES) | growth (NCI-H23 lung) | growth (NCI-H226 lung) | growth (NCI-H322M lung) | growth (HOP-62 NSCLC) | growth (NCI-H460 lung) | growth (HOP-92 NSCLC) | growth (NCI-H522 lung) | growth (A549/ATCC NSCLC) | growth (786-0 renal) | growth (COLO 205 colon)
CCOC(=O)N1CCN(CCCCOc2ccc(C(C)(C)CC)cc2)CC1 | 89.4% | 88.5% | 113% | 100% | 105% | 86.3% | 77.8% | 95.7% | 99.7% | 105%
COc1ccc(/C(=C\c2ccc3c(c2)OCO3)C(=O)Nc2nc3ccccc3s2)cc1OC | 95.1% | 86.9% | 91.4% | 94.2% | 102% | 91.4% | 89.5% | 91.5% | 83.7% | 110%
Oc1ccc(CCC2CCCC(CCc3ccc(OCCF)cc3)N2)cc1 (stereo not given) | 87.3% | 99.3% | 106% | 95.6% | 102% | 75.3% | 95.3% | 91% | 95.9% | 97.2%
CCCCC[C@H]1C/C=C2/C(=O)C(Cl)=C[C@@H]2C/C=C\CCCC(=O)O1 | -34.5% (active) | -32.7% (active) | -74.2% (active) | -36.7% (active) | -16.6% (active) | -48.9% (active) | -73.1% (active) | -35.6% (active) | -73.4% (active) | -63.1% (active)
O=[N+]([O-])c1ccc(N/N=C(\C(=N/Nc2ccc([N+](=O)[O-])cc2[N+](=O)[O-])c2ccccc2)c2ccccc2)c([N+](=O)[O-])c1 | 104% | 93.5% | 85.6% | 89.5% | 52.1% | 92.4% | 83.4% | 51.4% | 90.5% | 43.8%
COc1cccc(-c2nn(-c3ccccc3)cc2-c2ccnc(NCCNS(=O)(=O)c3ccccc3)c2)c1 | 39.5% | 41.2% | 62.8% | 58.6% | 28.6% | 19.4% | 9.95% (active) | 34.4% | 42.7% | 10.6%
Nc1c2c(nc3ccc(Br)cc13)CC(c1ccccc1)CC2=O (stereo not given) | 37.7% | 71.2% | 49.1% | 48.9% | 17.1% | 77.9% | 35.6% | 48.5% | 49.6% | 18.6%
CCN(CC)CCCCCNc1cc(OC(=O)c2ccccc2)cc2cccnc12 | 92% | 118% | 102% | 98.7% | 163% | 99.1% | 124% | 122% | 100% | 17.3%
COc1ccc(C2CC(=O)c3c(nc4ccc(Cl)cc4c3N)C2)cc1 (stereo not given) | 102% | 104% | 104% | 109% | 104% | 98.3% | 100% | 106% | 97% | 114%
Clc1ccc(Cn2cc(-c3nc4ccc(Br)nc4n3Cc3ccc(Cl)cc3)c3cccnc32)cc1 | 65.9% | 77.7% | 81.1% | 82.7% | 97.4% | 65.4% | 70% | 95.9% | 90.5% | 94.5%
COC(=O)[C@]12CC[C@@H](C)[C@H](C)[C@@H]1C1=CC[C@@H]3[C@@]4(C)C[C@@H](OC(C)=O)[C@H](O)[C@@](C)(COC(C)=O)[C@@H]4[C@H](O)C[C@@]3(C)[C@]1(C)CC2 | -83.3% (active) | -57.8% (active) | -92.6% (active) | -84% (active) | -86.9% (active) | -67.4% (active) | -81.6% (active) | -86.2% (active) | -81.9% (active) | -81.3% (active)
Cn1nc(-c2ccccc2)c2c(-c3ccccc3)onc2c1=O | 48% | 62.1% | 55.4% | 31% | 28.3% | 43.9% | 10.6% | 35.4% | 49.7% | 15.2%
COc1ccc2c(c1)c(-c1nc(-c3c[nH]c4ncccc34)cs1)cn2CCNC(=O)OC(C)(C)C | 70.6% | 72% | 82.6% | 64.1% | 82.2% | 54.9% | 61% | 72.6% | 73.6% | 84.6%
